# Bioassay records deposited in PubChem by several laboratories.
# A3G deaminase: inhibitors of human APOBEC3G DNA deaminase; 330,000 tested, 0.28% active; inhibition, % at 20 µM; recombinant A3G, ssDNA deamination FAM/TAMRA fluorescence;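 active = inhibition of at least 40% at 20 µM, with no more than 30% in the related APOBEC3A deaminase screen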;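 note: plate controls were DMSO wells with A3G for no effect and wells lacking A3G enzyme for full effect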
# Wnt bcat act: Wnt/beta-catenin pathway activation | 300,000 tested, 1.2% active | activation, % at 9.35 µM | AID 743398 | Wnt/beta-catenin reporter cell assay, activator, plate reader; in the data active = activation above about 30%, passing the limit was not always enough;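 note: 0% = neutral control wells and 100% = positive control wells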
# PHOSPHO1 block: blocks human PHOSPHO1 phosphatase activity. Q8TCT1. recombinant PHOSPHO1, absorbance phosphatase assay. inhibition, % at 13.3 µM. 290,000 tested, 1.1% active; in the data active = inhibition above about 60%
# Target sequence (Q8TCT1 whole entry, looked up): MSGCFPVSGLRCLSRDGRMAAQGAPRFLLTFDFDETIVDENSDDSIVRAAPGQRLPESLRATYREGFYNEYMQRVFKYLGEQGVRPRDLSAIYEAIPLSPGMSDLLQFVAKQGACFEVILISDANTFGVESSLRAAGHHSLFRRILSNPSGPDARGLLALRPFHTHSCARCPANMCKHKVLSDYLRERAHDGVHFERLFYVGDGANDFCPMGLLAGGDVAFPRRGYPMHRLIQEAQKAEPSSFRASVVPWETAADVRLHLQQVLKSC
# A3A deaminase: blocks human APOBEC3A ssDNA deamination; P31941; recombinant A3A, FAM/TAMRA ssDNA deamination fluorescence; inhibition, % at 20 µM; 330,000 tested, 0.41% active;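 active = at least 40% inhibition at 20 µM here, with at most 30% in a related deaminase screen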;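 note: plate controls were A3A with DMSO for no effect and wells lacking A3A enzyme for full effect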
# Target sequence (P31941 whole entry, looked up): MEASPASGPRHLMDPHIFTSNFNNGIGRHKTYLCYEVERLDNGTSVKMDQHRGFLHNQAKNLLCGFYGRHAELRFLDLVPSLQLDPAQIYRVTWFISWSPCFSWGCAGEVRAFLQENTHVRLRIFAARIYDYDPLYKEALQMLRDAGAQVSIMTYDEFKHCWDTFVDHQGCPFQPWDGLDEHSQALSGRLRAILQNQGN
# esBAF inh: SWI/SNF esBAF complex inhibition | mouse ES cells, Bmi1-luciferase knock-in reporter, 24 h; 100% = twice the neutral-well signal | reporter increase, % at 12.5 µM | 350,000 tested, 2% active | AID 602393; in the data active = activation above about 40%;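 note: 0% = median of the plate's neutral control wells and 100% = double that signal; a rise in the Bmi1 reporter signal indicates esBAF inhibition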
# MITF act: MITF TRPM1 promoter activation in melanoma cells; SK-MEL-5 TRPM1-promoter luciferase, 24 h; % of positive control, neutral wells = 0; activation, % at 12.5 µM; 300,000 tested, 0.75% active; AID 588334;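 active = mean activation of at least 80% with every replicate also reaching 80%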;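 note: 0% = neutral control wells and 100% = parthenolide positive control wells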
# * marks the source's active call; other numbers are inactive results; ? = inconclusive; nt = no result given. Sampled rows, rich in hits. Any-hit rate of the full collection: about 3.6%.
SMILES,A3G deaminase,Wnt bcat act,PHOSPHO1 block,A3A deaminase,esBAF inh,MITF act
CC1CCC(NC(=O)CCNC(=O)c2ccc(Br)cc2)CC1 (stereo not given),-6.7,-4.6,nt,-4.7,?,81.6*
Cc1ccc(NC(=O)c2nnn(-c3ccc4c(c3)OCCO4)c2N)cc1,-10.7,14.7,15.0,-1.7,69.7*,98.8*
Cc1ccc2c(CN3CCC(C)CC3)cc(=O)oc2c1,-7.0,nt,7.4,-0.5,59.3*,47.5
CCCNC(=O)N1CC[C@@H]2[C@H]1c1cc(C#Cc3ccc(OC)cc3)ccc1N(C)[C@@H]2CO,nt,nt,nt,nt,1.7,nt
Cc1ccc(Nc2ncc3c(n2)CC(C)CC3=O)c(C)c1 (stereo not given),-3.6,52.0*,39.8,-0.7,nt,nt
CC(C)(C)c1ccc(-c2n[nH]c(=S)n2C2CCCC2)cc1,-0.1,nt,90.9*,-3.8,4.6,-7.4
N#C/C(=C\c1c[nH]c2ccccc12)C(=O)NC1CC1,-1.5,8.5,49.9,-5.4,70.9*,nt
COc1ccc(C(c2c(O)ccc3ccccc23)N2CCOCC2)c(OC)c1 (stereo not given),-5.5,75.6*,-8.0,-3.1,nt,nt
COc1ccc(N=c2oc3ccc(OC)cc3cc2-c2nc3ccccc3[nH]2)cc1,-0.3,nt,-117.4,-2.5,60.3*,0.5
C[C@@H]1CN([C@@H](C)CO)C(=O)c2cccc(NC(=O)Nc3ccc(F)cc3)c2O[C@H]1CN(C)C,nt,nt,nt,nt,-4.2,nt
CCOc1ccc2nc(NC(=O)c3cnccn3)sc2c1,0.7,7.7,27.9,3.0,49.2*,55.6
Cc1noc(C)c1S(=O)(=O)Nc1ccc2c(c1)C(=O)N([C@H](C)CO)C[C@@H](C)[C@H](CN(C)C(=O)Nc1ccc(C(F)(F)F)cc1)O2,nt,nt,nt,nt,4.6,nt
O=C(Nc1ccc2nc(N3CCOCC3)sc2c1)c1ccc(F)cc1,1.3,-1.8,nt,3.9,8.0,15.0
C[C@@H]1CCCCO[C@@H](CN(C)C(=O)CCC(F)(F)F)[C@H](C)CN([C@H](C)CO)C(=O)c2cc(NS(=O)(=O)c3ccc(F)cc3)ccc2O1,nt,nt,nt,nt,4.6,nt
COc1ccc(C(=O)Nc2nc(-c3cccs3)cs2)cc1,-4.0,nt,-2.3,-4.3,84.3*,44.6
COc1ccc(OC)c(-n2c(-c3cccc(C)c3)n[nH]c2=S)c1,11.3,-2.8,-40.0,-1.7,nt,2.8
COc1cccc(C(O)c2nc(-c3ccc(N(C)C)cc3)cs2)c1 (stereo not given),nt,19.3,nt,nt,45.3*,nt
Cc1ccc(Nc2nc(CSc3n[nH]c(N)n3)cs2)cc1,-6.6,42.7*,38.0,-2.8,-50.0,93.1*
CCN(C(=O)c1coc(=O)c(Br)c1)c1ccc2c(c1)OCO2,1.8,nt,73.5*,-0.7,9.0,-7.3
C[C@@H]1CN([C@@H](C)CO)C(=O)c2cc(NS(=O)(=O)c3cccs3)ccc2O[C@H]1CN(C)S(=O)(=O)c1cccs1,nt,nt,nt,nt,-3.9,nt
O=C(Nc1ccc(N2CCCC2)c(Cl)c1)c1ccccc1F,nt,5.4,nt,nt,?,nt
COc1ccc2cc(C(c3nnnn3CCc3ccccc3)N3CCCC(C)C3)c(=O)[nH]c2c1 (stereo not given),4.4,nt,81.6*,0.0,1.5,-4.4
Cc1ccc(NC(=O)c2cccc3ccccc23)cc1,-0.9,-0.6,40.1,-2.2,61.4*,nt
CCOCC(=O)Nc1cc(C(=O)Nc2cc(C)cc(C)c2)ccc1Cl,-2.0,nt,15.8,0.2,nt,nt
O=C(CCS(=O)(=O)c1cccs1)N1CCCC1,-8.5,nt,63.9*,-6.2,nt,47.5
SMILES,A3G deaminase,Wnt bcat act,PHOSPHO1 block,A3A deaminase,esBAF inh,MITF act
CCc1ccc(NC(=O)C2C3/C=C\CCCCC32)cc1 (stereo not given),0.8,nt,7.1,16.8,60.8*,94.1*
CCCn1c(-c2ccc[nH]c2=O)nc2cc(C)c(C)cc21,2.8,62.5*,35.4,2.4,nt,29.9
O=C(O)[C@H]1[C@H](CO)[C@H]2Cn3c(ccc(-c4cccc(F)c4)c3=O)[C@H]2N1C(=O)c1ccccn1,nt,nt,nt,nt,-0.9,nt
CO[C@@H]1CN(C)C(=O)c2ccc(NC(=O)Nc3ccc4c(c3)OCO4)cc2OC[C@@H](C)NC[C@@H]1C,nt,nt,nt,nt,86.8*,nt
Cc1c(O)ccc(/C=N/Nc2nc(-c3cccnc3)nc3ccccc23)c1O,0.7,20.6,49.1,1.1,nt,64.9
CC(=O)N(c1cccc(C)c1)C1SC(=O)N(c2ccccc2)C1=O (stereo not given),-2.5,-1.1,-0.8,-1.8,-0.9,-7.9
COCC(=O)N(C)C[C@H]1Oc2ncc(C3=CCCCC3)cc2C(=O)N([C@@H](C)CO)C[C@H]1C,nt,nt,nt,nt,-1.2,nt
Cc1ccc(-c2nc3c4ccccc4ccn3c2Cc2ccccc2)cc1,nt,0.7,nt,nt,8.0,nt
